Among the data in PubChem BioAssay AID1903 (Southern Research Specialized Biocontainment Screening …, 2009) are inhibition values, retold here.

Values joined by “and” are separate entries in the source; they are usually repeats but may differ in a detail not shown here. Equal entries are not always repeated. About 1,200 (0.39%) of roughly 310,000 compounds were called active. Only a sample is shown. Potency and affinity values are given separately. Unmarked numbers belong to inactive results. The rule behind the calls is not given here.

For the assay, the target named is Large T antigen (Simian virus 40) (UniProt P03070). In words: TAg ATPase/helicase activity blockers – biochemical (AID 1903). The note with it: SV40 large T antigen ATPase/helicase inhibition assay; at 20 µM; hits give high values.
Sequence of Large T antigen (Simian virus 40) (P03070 whole entry, looked up): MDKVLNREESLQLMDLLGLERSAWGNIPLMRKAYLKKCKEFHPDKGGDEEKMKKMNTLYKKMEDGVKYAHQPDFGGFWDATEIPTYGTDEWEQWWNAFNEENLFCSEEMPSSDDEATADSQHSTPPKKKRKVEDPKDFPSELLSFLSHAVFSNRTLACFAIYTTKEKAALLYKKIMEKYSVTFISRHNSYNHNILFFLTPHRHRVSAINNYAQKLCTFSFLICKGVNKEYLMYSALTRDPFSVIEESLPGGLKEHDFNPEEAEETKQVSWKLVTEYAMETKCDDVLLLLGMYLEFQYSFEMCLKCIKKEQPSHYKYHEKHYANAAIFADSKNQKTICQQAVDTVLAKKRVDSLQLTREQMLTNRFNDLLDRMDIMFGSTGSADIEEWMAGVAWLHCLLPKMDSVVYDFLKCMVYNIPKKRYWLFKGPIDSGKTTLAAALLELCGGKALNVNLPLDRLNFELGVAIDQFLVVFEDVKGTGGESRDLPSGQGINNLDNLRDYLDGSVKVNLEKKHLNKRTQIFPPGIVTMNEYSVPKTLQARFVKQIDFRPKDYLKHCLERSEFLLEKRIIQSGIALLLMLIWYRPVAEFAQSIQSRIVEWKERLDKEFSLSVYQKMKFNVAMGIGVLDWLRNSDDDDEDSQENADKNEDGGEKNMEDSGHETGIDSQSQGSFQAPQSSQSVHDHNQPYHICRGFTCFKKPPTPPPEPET
One may read the inhibition as the drop in the measured response relative to a control, in per cent. For the molecule `Cc1ccc(NC(=O)c2nc[nH]c2C(=O)N2CCC(C)CC2)cc1`, the inhibition was 9.16%. In the case of `O=C(Cn1nc(-c2cccs2)ccc1=O)Nc1ccc(Br)cc1` it was 3.47%; in that of `O=C1CC(C(=O)Nc2ccc(Cl)cc2[N+](=O)[O-])C2(CCCCC2)O1` (configuration not stated), 6.86%; in that of `COc1ccccc1OCc1nn[nH]n1`, 11.9%. For the molecule `CCC1CCCCN1CCCNC(=O)c1cc2c(=O)[nH]c3ccccc3c2n1C` (configuration not stated), the inhibition was 8.49%. Under `O=C(Nc1c(Cl)cc(Cl)cc1-c1nc2ccccc2s1)c1ccc(Br)o1` stands 6.8%; under `COC(CN(C)C(=O)c1ccc(CS(=O)(=O)c2ccccc2C)o1)OC`, 6.06%; under `Cc1nnc(-c2ccccc2)c[n+]1[O-]`, 2.44%. In the case of `Oc1c(Br)cc(/C=N/n2c(-c3ccccc3)n[nH]c2=S)c(O)c1Br` it was 30.1%; in that of `Oc1c(Br)cc(/C=N/n2c(-c3ccccc3)n[nH]c2=S)cc1Br`, 29.7%. Consider `CCOC(=O)N/N=C(/C)c1ccc(N2C(=O)C3CCCCC3C2=O)cc1` (configuration not stated), for which the inhibition was 11.8%. Under `O=C(O)c1ccc(N(Cc2ccccc2)S(=O)(=O)c2ccccc2)cc1` stands 1.43% and 0.12%. Turning to `CN(C[C@H](Cc1ccccc1)N(C[C@H](Cc1ccccc1)N(CCc1cc(C(F)(F)F)cc(C(F)(F)F)c1)N=O)N=O)N=O`, the inhibition is 0.235%. As to `CCC(=O)c1ccc(OCC(=O)OCC(=O)Nc2c(C)n(C)n(-c3ccccc3)c2=O)cc1`, the inhibition is 12.3%.

In the case of `COc1ccc(N2CCN(CC(=O)Nc3sccc3C#N)CC2)cc1`, the inhibition was 8.41%. Under `O=C(CN1CCN(c2ccc(F)cc2)CC1)Nc1ccc2c(c1)OCCO2` stands 8.68%; under `N#Cc1ccsc1NC(=O)CN1CCN(c2ccccc2)CC1`, 9.52%. With `Cc1c(NC(=O)CN2CCN(c3ccccc3)CC2)c(=O)n(-c2ccccc2)n1C`, the inhibition is 3.86%. Under `Cc1cc(C)cc(OCC(=O)OCC(=O)Nc2c(C)n(C)n(-c3ccccc3)c2=O)c1` stands 15.2%; under `O=C(CN1CCN(c2ccccc2)CC1)Nc1ccc2c(c1)OCCO2`, -0.06%; under `Cc1c(NC(=O)CN2CCN(c3ccc(F)cc3)CC2)c(=O)n(-c2ccccc2)n1C`, 6.05%. Regarding `CCOc1ccc(C2/C(=C(/O)c3ccc4c(c3)CC(C)O4)C(=O)C(=O)N2CCCn2ccnc2)cc1OCC` (configuration not stated), the inhibition was 2.21%.

`Cc1ccsc1/C=N/NC(=O)c1cccnc1`: the inhibition is 10.3%. Under `COc1cccc(N/C=C/C(=O)c2ccc(OC)c(OC)c2)c1` stands 15.6%. Under `Cc1cc(NC(=O)c2ccc3c(c2)C(=O)N(C)C3=O)no1` stands 21.4%; under `COc1ccccc1C(=O)Nc1cccc2c1CCCC2`, 3.42%. As for `Cc1cc(CNC(=O)CCc2nnc(CCCc3ccccc3)o2)nn1C`, the inhibition is 23%. In the case of `Cc1cccc(N(CC(=O)NCc2ccc3c(c2)OCO3)C(=O)CCC(=O)Nc2ccccn2)c1` it was 3.36%; in that of `c1ccc(OCCOCCSc2ncccn2)cc1`, 3.66%.

As for `COc1cccc(-c2ccc3nnc(SCC(=O)N4CCOCC4)n3n2)c1`, the inhibition is 8.56%.

Consider `COc1cc(OC)c(C(=O)OCC(=O)N2CCOCC2)cc1OC`, for which the inhibition was -1.18%.

As for `COc1ccc(N2CCN(CC(=O)Nc3cc(C)on3)CC2)cc1`, the inhibition is 12.3%. On to `CC(C)(C)NC(=O)NC(=O)CN1CCN(c2ccccc2)CC1`, for which the inhibition is -1%. Under `COc1ccc(N2CCN(CC(=O)NC(=O)NC(C)(C)C)CC2)cc1` stands 22.3%; under `CC(=O)c1ccc(N2CCN(CC(=O)Nc3cc(C)on3)CC2)cc1`, 11.5%; under `CCCN(CC(=O)Nc1ccc(Cl)cc1Cl)Cc1cc(=O)n2ccsc2n1`, -0.76%. Under `COc1ccc(C(=O)NCc2nnc(SCC(=O)Nc3nnc(C)s3)o2)cc1` stands 11.2%; under `Cc1ccc(S(=O)(=O)NCC(=O)N(CC(=O)NC2CCCC2)c2ccc3c(c2)OCCO3)cc1`, 6.71%; under `CCOc1c(C)cnc2c1c(=O)n(Cc1c(F)cccc1Cl)c(=O)n2C`, 18.6%. In the case of `CCOc1ccc(N2C(N)=NC(N)=NC2(C)C)cc1` it was 2.99%. Consider `COc1ccc(N2Nc3n[nH]c(N)c3N2)cc1`, for which the inhibition is 34.9%.

Take `COc1ccc(NC2=CC(c3ccc(OC)cc3)N(c3ccc(OC)cc3)C2=O)cc1` (configuration not stated): the inhibition is 11.9%. Under `Cc1cc(NS(=O)(=O)c2cccs2)no1` stands -2.38%; under `CC(=O)Nc1cccc(NC(=O)CSc2ncc(C(=O)Nc3ccccc3)c(=O)n2C)c1`, 19.6%. In the case of `Fc1ccccc1COc1ccc(Br)cc1CNCC1CCCO1` (configuration not stated) it was 4.34%; in that of `Cc1cccc(N2C(=O)c3ccccc3C2=O)n1`, 4.5%; in that of `Cc1cccc(N2C(=O)c3ccc(Br)cc3C2=O)n1`, 8.73%. In the case of `Cc1csc(NC(=O)c2cc(=O)[nH]c3ccccc23)n1` it was 5.64%. On to `CN(C)S(=O)(=O)c1ccc(Cl)c(NC(=O)CN2CCNC(=O)C2)c1`, for which the inhibition was 5.76%. Under `Cc1ccc(C)c(NC(=O)C(Sc2nc3ccccc3c(=O)n2CC(C)C)c2ccccc2)c1` (configuration not stated) stands 4.6%; under `COc1ccc(C)cc1CN1C(=O)c2ccccc2C1=O`, 2.66%.

Turning to `COc1ccc(C=O)cc1CN1C(=O)c2ccccc2C1=O`, the inhibition was 0.06%. In the case of `COc1ccc(CN2CC(C(=O)N3CCOCC3)CC2=O)cc1` (configuration not stated), the inhibition is 13.7%.

With `Cc1c(NC(=O)c2ccc(-c3ccc([N+](=O)[O-])cc3Cl)o2)c(=O)n(-c2ccccc2)n1C`, the inhibition is 7.53%. Under `CCS(=O)(=O)C1=NN2C(=N)/C(=C\c3ccc(SCc4ccco4)o3)C(=O)N=C2S1` stands 59.6%.

`CCC1=NN2C(=N)/C(=C\c3ccc(SCc4ccco4)o3)C(=O)N=C2S1`: the inhibition was 0.38%. In the case of `O=C(O)CN1C(=O)/C(=C/c2ccc(SCc3ccccc3)o2)SC1=S` it was 12.4%; in that of `CC1=NN2C(=N)/C(=C\c3ccc(SCc4ccccc4)o3)C(=O)N=C2S1`, 15.7%. Under `N=C1/C(=C\c2ccc(SCc3ccccc3)o2)C(=O)N=C2SC=NN12` stands -0.34%; under `O=C1NC(=S)S/C1=C/c1ccc(OC(=O)c2ccco2)cc1`, 12%; under `Cc1ccc(-c2nnc(SC(C)C(=O)NCC3CCCO3)nc2-c2ccc(C)cc2)cc1` (configuration not stated), 7.01%. Under `Cn1c(=O)n(CCOc2ccc(Cl)cc2Cl)c2ccccc21` stands 24.1%; under `O=C(COC(=O)c1ccccc1Oc1ccccc1)NC1CCS(=O)(=O)C1` (configuration not stated), 2.91%. Take `COc1ccc(C2c3sc(=O)[nH]c3SCC2C(N)=O)cc1` (configuration not stated): the inhibition was 12.6%. Under `CCCCOP(=O)(c1ccc(N(C)C)cc1)C(O)c1ccccc1F` (configuration not stated) stands 0.81%; under `O=C(CN(C(=O)CCC(=O)Nc1ccccn1)c1cccc(F)c1)NCc1ccc2c(c1)OCO2`, 5.37%; under `CCCNC(=O)N[C@@H](CCSC)C(=O)OC`, 1.19%. In the case of `N#C/C(=C\c1ccccc1Cl)C(=O)NC(=O)Oc1ccccc1` it was 23.3%.

Consider `CCCCCc1nc2c(c(=O)c3ccccc3n2C)c(=O)n1Cc1ccc(OC)cc1`, for which the inhibition is 6.54%.

With `c1ccc(-n2cc(CN3CCCC(CN4CCCC4)C3)c(-c3ccc4c(c3)OCO4)n2)cc1` (configuration not stated), the inhibition was 0.36%. In the case of `CC(=O)c1cccc(NC(=O)CCNC(=O)c2ccccc2Cl)c1` it was 7.59%; in that of `O=C(N/N=C(\c1ccccc1)c1cccnc1)c1cccc(F)c1`, 8.05%.

For `O=C(N/N=C(\c1ccccc1)c1cccnc1)c1ccc(O)cc1`, the inhibition was 14.2%. In the case of `CCOC(=O)C1CCCN(C(=O)c2cn(CC)c3ccc(S(=O)(=O)N(C)C)cc3c2=O)C1` (configuration not stated) it was 12.6%. Turning to `Cc1c(Cl)cccc1NC(=O)Cn1cnc(S(=O)(=O)N2CCCC2)c1`, the inhibition was 12.7%.

In the case of `CC(NC(=S)Nc1ccc(Cl)cc1)C(c1ccccc1)N1CCOCC1` (configuration not stated), the inhibition is 8.17%. In the case of `CC[n+]1c(C)sc2cc(OC)ccc21` it was 8.13%. In the case of `COc1ccc2sc(C)[n+](C)c2c1` it was 11.2%; in that of `Cn1c(SCC(=O)Nc2ccc3c(c2)OCCO3)nnc1-c1cccnc1`, -0.17%. On to `COc1ccccc1N1CCN(/N=C/c2cccc(O)c2)CC1`, for which the inhibition is 7.2%. Under `COc1ccc(/C=N/N2CCN(c3ccccc3OC)CC2)cc1OC` stands 6.87%; under `c1ccc(C2=Nn3c(nnc3-c3ccco3)SC2)cc1`, 10.2%; under `Fc1ccc(C2=Nn3c(nnc3-c3ccco3)SC2)cc1`, 9.39%. Consider `CN1N=C(C(=O)N2CCCC(C(=O)c3cccc(C(F)(F)F)c3)C2)CCC1=O` (configuration not stated), for which the inhibition is 2.73%. In the case of `CCOc1ccccc1/C=N/n1c(COc2ccccc2)n[nH]c1=S` it was 14.8%; in that of `CCN(CC)c1ccc(/C=c2\sc3nc4ccccc4n3c2=O)c(O)c1`, 11.3%. As to `O=c1/c(=C/c2ccc(O)c([N+](=O)[O-])c2)sc2nc3ccccc3n12`, the inhibition is 9.09%. In the case of `O=C(O)COCC(=O)Nc1ccc(-n2cnnn2)cc1`, the inhibition was 3.06%. In the case of `C/C(=N\NC(=O)Cn1nc(C)c([N+](=O)[O-])c1C)c1ccc(O)cc1` it was 34.5%. Under `C/C(=N\NC(=O)c1cccc(N/N=C(\C)c2ccc([N+](=O)[O-])cc2)c1)c1ccc([N+](=O)[O-])cc1` stands 7.03%; under `C/C(=N\NC(=O)Cn1cc([N+](=O)[O-])cn1)c1ccco1`, -0.91%. In the case of `C/C(=N\NC(=O)c1ccc([N+](=O)[O-])cc1)c1cccc([N+](=O)[O-])c1` it was 6.04%.
